The campaign covered roughly 5,500 compounds. About 2,000 (36%) were called active. Another 18% or so got no clear call; they are omitted. The list shows a part of the results. A number with no mark means an inactive call. Cut-off read from the data, not from the text of the source: active = normalized growth mostly below about 0.91 (no sharp cut-off); inconclusive = no clear call, values can overlap the other calls; inactive = mostly above about 0.92.
Assay: chemical genetic growth profiling, strain panel (AID 1159580);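 note: tested at 20 µM; growth read once vehicle control cultures reached saturation at 30 °C; 1 = growth at the plate median or of vehicle wells; lower values mean less growth of the strain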
Settings: S. cerevisiae deletion strains, growth OD

Q: For COc1cc(NC(=S)Nc2ccccc2OC(F)(F)F)cc(C(F)(F)F)c1, which normalized growth (locus YAR019C, strain CDC15, active compounds read low) is on record?
A: Its normalized growth is 0.969.

Q: And the normalized growth (locus YBL105C, strain PKC1, active compounds read low)?
A: Its normalized growth is 0.977.

Q: And the normalized growth (locus YBR135W, strain CKS1, active compounds read low)?
A: Its normalized growth is 0.977.

Q: And the normalized growth (locus YBR136W, strain MEC1, active compounds read low)?
A: The normalized growth was 0.975.

Q: What about the normalized growth (locus YBR160W, strain CDC28, active compounds read low) of the same compound?
A: Its normalized growth is 0.972.

Q: And the normalized growth (locus YDL017W, strain CDC7, active compounds read low)?
A: Its normalized growth is 0.982.

Q: What about the normalized growth (locus YDL028C, strain MPS1, active compounds read low) of the same compound?
A: Its normalized growth is 0.962.

Q: What about the normalized growth (locus YDL101C, strain DUN1, active compounds read low) of the same compound?
A: The normalized growth was 0.99.

Q: And the normalized growth (locus YDL108W, strain KIN28, active compounds read low)?
A: Its normalized growth is 0.965.

Q: What about the normalized growth (locus YDL132W, strain cdc53, active compounds read low) of the same compound?
A: The normalized growth was 0.974.

Q: And the normalized growth (locus YDL214C, strain PRR2, active compounds read low)?
A: The normalized growth was 0.937.

Q: What about the normalized growth (locus YDR052C, strain DBF4, active compounds read low) of the same compound?
A: Its normalized growth is 0.991.

Q: And the normalized growth (locus YDR054C, strain cdc34, active compounds read low)?
A: The normalized growth was 0.975.

Q: And the normalized growth (locus YDR226W, strain ADK1, active compounds read low)?
A: The normalized growth was 0.977.

Q: What about the normalized growth (locus YDR477W, strain SNF1, active compounds read low) of the same compound?
A: Its normalized growth is 0.945.

Q: And the normalized growth (locus YER123W, strain YCK3, active compounds read low)?
A: Its normalized growth is 0.931.

Q: And the normalized growth (locus YER133W, strain GLC7, active compounds read low)?
A: Its normalized growth is 0.948.

Q: And the normalized growth (locus YFL009W, strain cdc4, active compounds read low)?
A: The normalized growth was 0.967.

Q: And the normalized growth (locus YFL029C, strain CAK1, active compounds read low)?
A: The normalized growth was 0.962.

Q: What about the normalized growth (locus YFR003C, strain YPI1, active compounds read low) of the same compound?
A: The normalized growth was 0.987.

Q: And the normalized growth (locus YFR019W, strain FAB1, active compounds read low)?
A: Its normalized growth is 0.983.

Q: What about the normalized growth (locus YFR028C, strain CDC14, active compounds read low) of the same compound?
A: Its normalized growth is 0.969.

Q: What about the normalized growth (locus YGR040W, strain KSS1, active compounds read low) of the same compound?
A: The normalized growth was 0.951.

Q: And the normalized growth (locus YGR052W, strain FMP48, active compounds read low)?
A: Its normalized growth is 0.994.

Q: And the normalized growth (locus YGR092W, strain DBF2, active compounds read low)?
A: The normalized growth was 0.962.

Q: What about the normalized growth (locus YHR030C, strain SLT2, active compounds read low) of the same compound?
A: Its normalized growth is 0.824 (active).

Q: What about the normalized growth (locus YHR079C, strain IRE1, active compounds read low) of the same compound?
A: Its normalized growth is 0.985.

Q: What about the normalized growth (locus YHR082C, strain KSP1, active compounds read low) of the same compound?
A: Its normalized growth is 0.972.

Q: What about the normalized growth (locus YHR205W, strain SCH9, active compounds read low) of the same compound?
A: The normalized growth was 0.922.

Q: What about the normalized growth (locus YIL147C, strain SLN1, active compounds read low) of the same compound?
A: The normalized growth was 0.961.

Q: What about the normalized growth (locus YJL095W, strain BCK1, active compounds read low) of the same compound?
A: Its normalized growth is 0.956.

Q: What about the normalized growth (locus YJL128C, strain PBS2, active compounds read low) of the same compound?
A: Its normalized growth is 0.929.

Q: And the normalized growth (locus YJL157C, strain FAR1, active compounds read low)?
A: The normalized growth was 0.962.

Q: And the normalized growth (locus YJR016C, strain ILV3, active compounds read low)?
A: Its normalized growth is 0.989.

Q: And the normalized growth (locus YJR066W, strain TOR1 (second series), active compounds read low)?
A: The normalized growth was 1.

Q: What about the normalized growth (locus YJR066W, strain TOR1, active compounds read low) of the same compound?
A: Its normalized growth is 0.926.

Q: And the normalized growth (locus YKL048C, strain ELM1, active compounds read low)?
A: The normalized growth was 0.971.

Q: What about the normalized growth (locus YKL067W, strain YNK1, active compounds read low) of the same compound?
A: The normalized growth was 0.926.

Q: What about the normalized growth (locus YKL101W, strain HSL1, active compounds read low) of the same compound?
A: The normalized growth was 0.937.

Q: What about the normalized growth (locus YKL193C, strain SDS22, active compounds read low) of the same compound?
A: Its normalized growth is 0.977.

Q: And the normalized growth (locus YKL203C, strain TOR2, active compounds read low)?
A: The normalized growth was 1.03.

Q: What about the normalized growth (locus YLR113W, strain HOG1, active compounds read low) of the same compound?
A: The normalized growth was 0.886.

Q: What about the normalized growth (locus YLR133W, strain CKI1, active compounds read low) of the same compound?
A: Its normalized growth is 0.96.

Q: What about the normalized growth (locus YLR403W, strain SFP1, active compounds read low) of the same compound?
A: The normalized growth was 0.968.

Q: What about the normalized growth (locus YML070W, strain DAK1, active compounds read low) of the same compound?
A: Its normalized growth is 0.94.

Q: What about the normalized growth (locus YMR001C, strain CDC5, active compounds read low) of the same compound?
A: Its normalized growth is 0.959.

Q: And the normalized growth (locus YMR205C, strain PFK2 (second series), active compounds read low)?
A: Its normalized growth is 0.962.

Q: What about the normalized growth (locus YMR277W, strain FCP1, active compounds read low) of the same compound?
A: The normalized growth was 0.954.

Q: What about the normalized growth (locus YNL006W, strain LST8, active compounds read low) of the same compound?
A: Its normalized growth is 0.978.

Q: And the normalized growth (locus YNL020C, strain ARK1, active compounds read low)?
A: The normalized growth was 0.965.

Q: What about the normalized growth (locus YNL161W, strain CBK1, active compounds read low) of the same compound?
A: Its normalized growth is 0.977.

Q: What about the normalized growth (locus YNL183C, strain NPR1, active compounds read low) of the same compound?
A: The normalized growth was 1.01.

Q: What about the normalized growth (locus YNL207W, strain RIO2, active compounds read low) of the same compound?
A: Its normalized growth is 0.985.

Q: What about the normalized growth (locus YNL222W, strain SSU72, active compounds read low) of the same compound?
A: Its normalized growth is 0.965.

Q: And the normalized growth (locus YNL307C, strain MCK1 (second series), active compounds read low)?
A: Its normalized growth is 0.956.

Q: What about the normalized growth (locus YOL078W, strain AVO1, active compounds read low) of the same compound?
A: The normalized growth was 0.97.

Q: What about the normalized growth (locus YOL136C, strain PFK27, active compounds read low) of the same compound?
A: The normalized growth was 0.935.

Q: What about the normalized growth (locus YOR061W, strain CKA2, active compounds read low) of the same compound?
A: The normalized growth was 0.962.

Q: And the normalized growth (locus YOR119C, strain RIO1, active compounds read low)?
A: Its normalized growth is 0.964.

Q: What about the normalized growth (locus YOR231W, strain MKK1, active compounds read low) of the same compound?
A: Its normalized growth is 0.945.

Q: What about the normalized growth (locus YOR329C, strain SCD5, active compounds read low) of the same compound?
A: Its normalized growth is 0.99.

Q: What about the normalized growth (locus YPL031C, strain PHO85, active compounds read low) of the same compound?
A: The normalized growth was 0.957.

Q: And the normalized growth (locus YPL153C, strain RAD53, active compounds read low)?
A: The normalized growth was 0.952.

Q: What about the normalized growth (locus YPL204W, strain HRR25, active compounds read low) of the same compound?
A: The normalized growth was 0.957.

Q: And the normalized growth (locus YPL209C, strain IPL1, active compounds read low)?
A: Its normalized growth is 0.976.

Q: And the normalized growth (locus YPL256C, strain CLN2, active compounds read low)?
A: The normalized growth was 0.927.

Q: What about the normalized growth (locus YPR025C, strain CCL1, active compounds read low) of the same compound?
A: Its normalized growth is 0.984.

Q: And the normalized growth (locus YPR106W, strain ISR1, active compounds read low)?
A: Its normalized growth is 0.974.

Q: What about the normalized growth (locus YPR111W, strain DBF20, active compounds read low) of the same compound?
A: The normalized growth was 0.953.

Q: And the normalized growth (strain NNK1, active compounds read low)?
A: The normalized growth was 0.974.

Q: And the normalized growth (strain TSCII, active compounds read low)?
A: Its normalized growth is 0.97.
